Values joined by “and” are separate entries in the source; they are usually repeats but may differ in a detail not shown here. Equal values may be shown once. The whole screen tested about 5,500 compounds, of which about 2,000 (36%) were called active. Inconclusive results (about 18%) are left out. Cut-off read from the data, not from the text of the source: active = normalized growth mostly below about 0.91 (no sharp cut-off); inconclusive = no clear call, values can overlap the other calls; inactive = mostly above about 0.92. The list shows a part of the results.
Experiment: chemical genetic growth profiling, strain panel (AID 1159580);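 note: tested at 20 µM; growth read once vehicle control cultures reached saturation at 30 °C; 1 = growth at the plate median or of vehicle wells; lower values mean less growth of the strain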
Settings: S. cerevisiae deletion strains, growth OD

Measured: normalized growth

CC(=O)Nc1c(I)cc(I)c(C(=O)O)c1I
inactive: locus YAL013W, strain DEP1, active compounds read low 0.992 | locus YAL021C, strain ccr4, active compounds read low 0.986 | locus YAL026C, strain drs2, active compounds read low 0.995 | locus YAL030W, strain snc1, active compounds read low 0.978 | locus YBL061C, strain skt5, active compounds read low 0.974 | locus YBR009C, strain hhf1, active compounds read low 0.992 | locus YBR021W, strain FUR4, active compounds read low 1.02 | locus YBR023C, strain chs3, active compounds read low 0.979 | locus YBR171W, strain sec66, active compounds read low 0.967 | locus YBR229C, strain ROT2, active compounds read low 0.983 | locus YBR231C, strain swc5, active compounds read low 0.971 | locus YBR279W, strain paf1, active compounds read low 0.985 | locus YCL011C, strain gbp2, active compounds read low 0.994 | locus YCL016C, strain dcc1, active compounds read low 0.994 | locus YCL029C, strain bik1, active compounds read low 0.994 | locus YCL069W, strain vba3, active compounds read low 0.98 | locus YCR088W, strain abp1, active compounds read low 0.978 | locus YDL005C, strain med2, active compounds read low 0.967 | locus YDL035C, strain GPR1, active compounds read low 1.01 | locus YDL040C, strain nat1, active compounds read low 0.976 | locus YDL074C, strain BRE1, active compounds read low 1.02 | locus YDL101C, strain DUN1, active compounds read low 0.99 | locus YDL134C, strain PPH21, active compounds read low 0.983 | locus YDL185W, strain tfp1, active compounds read low 0.987 | locus YDL192W, strain arf1, active compounds read low 0.999 | locus YDR001C, strain nth1, active compounds read low 0.991 | locus YDR069C, strain doa4, active compounds read low 0.959 | locus YDR101C, strain arx1, active compounds read low 0.995 | locus YDR137W, strain rgp1, active compounds read low 0.967 | locus YDR150W, strain NUM1, active compounds read low 0.996 | locus YDR159W, strain sac3, active compounds read low 0.967 | locus YDR162C, strain NBP2, active compounds read low 1.02 | locus YDR195W, strain ref2 0.91 | locus YDR297W, strain sur2, active compounds read low 0.994 | locus YDR318W, strain mcm21, active compounds read low 0.995 | locus YDR334W, strain swr1, active compounds read low 0.976 | locus YDR335W, strain msn5, active compounds read low 0.988 | locus YDR388W, active compounds read low 0.988 | locus YDR392W, strain spt3, active compounds read low 1.03 | locus YDR502C, strain sam2, active compounds read low 0.996 | locus YEL003W, strain gim4, active compounds read low 0.978 | locus YEL037C, strain rad23, active compounds read low 0.975 | locus YEL061C, strain CIN8 (second series), active compounds read low 0.966 | locus YEL061C, strain CIN8, active compounds read low 0.999 | locus YER015W, strain faa2, active compounds read low 0.99 | locus YER016W, strain bim1, active compounds read low 0.979 | locus YER110C, active compounds read low 0.989 | locus YER111C, strain swi4, active compounds read low 0.981 | locus YER155C, strain BEM2 (second series), active compounds read low 0.977 | locus YER155C, strain BEM2, active compounds read low 0.986 | locus YER167W, strain BCK2, active compounds read low 0.992 | locus YFR010W, strain ubp6, active compounds read low 0.965 | locus YGL078C, strain dbp3, active compounds read low 0.995 | locus YGL086W, strain mad1, active compounds read low 0.981 | locus YGL167C, strain pmr1, active compounds read low 0.971 | locus YGL173C, strain kem1, active compounds read low 0.99 | locus YGL227W, strain vid30, active compounds read low 0.971 | locus YGL240W, strain doc1, active compounds read low 0.974 | locus YGL248W, strain PDE1, active compounds read low 0.986 | locus YGL253W, strain hxk2, active compounds read low 0.979 | locus YGR078C, strain PAC10, active compounds read low 1.05 | locus YGR135W, strain pre9, active compounds read low 0.994 | locus YGR229C, strain SMI1, active compounds read low 1.06 | locus YGR252W, strain gcn5, active compounds read low 0.986 | locus YHR013C, strain ard1, active compounds read low 0.987 | locus YHR027C, strain rpn1, active compounds read low 0.982 | locus YHR030C, strain SLT2, active compounds read low 0.991 and 1.01 | locus YHR079C, strain IRE1 (second series), active compounds read low 0.998 | locus YHR079C, strain IRE1, active compounds read low 1 | locus YHR094C, strain hxt1, active compounds read low 0.989 | locus YHR129C, strain ARP1, active compounds read low 0.991 | locus YHR142W, strain chs7, active compounds read low 0.987 | locus YHR200W, strain rpn10, active compounds read low 0.991 | locus YIL066C, strain RNR3, active compounds read low 1 | locus YIL073C, strain SPO22, active compounds read low 1.01 | locus YIL125W, strain kgd1, active compounds read low 0.992 | locus YIR030C, strain dcg1, active compounds read low 0.992 | locus YJL092W, strain hpr5, active compounds read low 0.973 | locus YJL095W, strain BCK1 (second series), active compounds read low 0.978 | locus YJL095W, strain BCK1, active compounds read low 1.01 | locus YJL115W, strain asf1, active compounds read low 0.963 | locus YJL129C, strain trk1, active compounds read low 0.946 | locus YJL134W, strain LCB3, active compounds read low 0.994 | locus YJL154C, strain vps35, active compounds read low 0.964 | locus YJL164C, strain tpk1, active compounds read low 0.995 | locus YJL166W, strain qcr8, active compounds read low 0.971 | locus YJL168C, strain set2, active compounds read low 0.99 | locus YJL187C, strain SWE1 (second series), active compounds read low 0.995 | locus YJL187C, strain SWE1, active compounds read low 0.983 | locus YJR043C, strain POL32, active compounds read low 1.03 | locus YJR066W, strain TOR1, active compounds read low 0.963

From PubChem BioAssay AID1159580 (chemical genetic matrix, 2015)
